Bioassay records deposited in PubChem by National Center for Advancing Translational Sciences (NCATS).
Only some compounds are listed: those with a hit (about 18% of all), similar ones and a draw of the others.
Six1-Eya2 blk = blocks human Six1 binding to Eya2; activity change, % (test concentration not listed); 360,000 compounds, 0.56% hits; AID 651725; AlphaScreen GST-Six1/His-Eya2 binding, biochemical; stronger effect = lower value; Q15475+O00167; in the data active = activity change below about -65%; inconclusive = mostly about -30% to -63%
Target sequence (O00167 whole entry, looked up): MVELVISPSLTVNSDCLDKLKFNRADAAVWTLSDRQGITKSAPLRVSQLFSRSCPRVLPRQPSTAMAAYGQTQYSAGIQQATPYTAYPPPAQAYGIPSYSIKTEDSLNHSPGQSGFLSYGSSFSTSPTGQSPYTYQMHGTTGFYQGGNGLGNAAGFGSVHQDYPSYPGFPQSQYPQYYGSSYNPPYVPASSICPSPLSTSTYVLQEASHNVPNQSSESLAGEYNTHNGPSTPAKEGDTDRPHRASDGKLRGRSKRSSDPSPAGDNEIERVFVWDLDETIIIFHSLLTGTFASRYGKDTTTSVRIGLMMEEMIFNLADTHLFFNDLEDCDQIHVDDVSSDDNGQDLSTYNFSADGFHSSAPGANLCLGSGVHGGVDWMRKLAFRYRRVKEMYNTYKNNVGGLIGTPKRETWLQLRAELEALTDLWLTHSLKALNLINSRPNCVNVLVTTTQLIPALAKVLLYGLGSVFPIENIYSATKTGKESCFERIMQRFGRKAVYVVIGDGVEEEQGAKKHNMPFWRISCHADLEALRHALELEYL
Target sequence (Q15475 whole entry, looked up): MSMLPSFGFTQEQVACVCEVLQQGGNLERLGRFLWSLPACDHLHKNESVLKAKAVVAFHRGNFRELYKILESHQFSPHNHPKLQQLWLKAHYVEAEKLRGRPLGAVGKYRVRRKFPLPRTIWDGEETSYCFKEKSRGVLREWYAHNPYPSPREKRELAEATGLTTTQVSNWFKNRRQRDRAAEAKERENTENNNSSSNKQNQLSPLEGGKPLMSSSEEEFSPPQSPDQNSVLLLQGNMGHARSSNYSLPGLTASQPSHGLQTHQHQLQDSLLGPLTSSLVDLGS
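AlphaScreen luminescence read after one hour at 37 °C in darkness. Pin-transferred compounds met GST-Six1 and His-Eya2 protein (5X stock 250 nM/500 nM) plus glutathione donor and Ni-chelate acceptor beads (5X, 50 ug/mL).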
TDP1 inh = inhibitors of human tyrosyl-DNA phosphodiesterase TDP1. AID 485290. Q9NUW8. 350,000 compounds, 0.28% hits. recombinant TDP1, AlphaScreen DNA substrate cleavage. Potency, µM (titrated, usually from 130 µM), hits mostly inhibitors; also: nearly all actives have a fitted effect of over 40% in size
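Steps: enzyme plus compound, 15 min RT; add biotin/phosphotyrosine-FITC oligonucleotide (15 nM final), react 5 min; add donor/acceptor beads (10 ug/ml final), 10 min; read AlphaScreen. Tdp1 at 1 nM final.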
CtBP-E1A inh = blocks the CtBP interaction with E1A | activity change, % (test concentration not listed) | AlphaScreen GST-E1A/His-CtBP binding, 1536-well; stronger effect = lower value | AID 651724 | 340,000 compounds, 0.49% hits; in the data active = activity change below about -65%; inconclusive = mostly about -30% to -63%
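Homogeneous bead-based format: GST-tagged E1A captured on glutathione donor beads, His-tagged CtBP on nickel acceptor beads; compounds precede bead addition by 2 h at 37 °C.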
IL1B secr inh = inflammasome signaling inhibition, IL-1 beta readout; activity change, % at 57.5 µM; THP-1 LPS/ATP IL-1B secretion, AlphaLISA, 16 h; stronger effect = lower value; 360,000 compounds, 4.7% hits; AID 743279; in the data active = activity change below about -50%; inconclusive = mostly about -30% to -49%
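THP-1 cells pretreated 1 hr with compounds (up to 57.5 uM final), then stimulated with LPS (250 ng/mL final) plus ATP (1.25 mM final); secreted IL-1B measured by AlphaLISA after 16 hr, decreased signal indicating inhibition.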
DT40 TDP1 CPT = growth inhibition of DT40 Tdp1-/-;hTDP1 cells with camptothecin (screen for TDP1 inhibitors); chicken DT40 Tdp1-/-;hTDP1 cells + 20 nM CPT, ATP luminescence, 48 h; Potency, µM (highest dose often 46.2 µM), most hits filed as inhibitors; 420,000 compounds, 12% hits; also: nearly all actives have a fitted effect of over 55% in size
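Chicken DT40 Tdp1-/- cells complemented with human TDP1, 400 cells/well, exposed to compounds plus 20 nM camptothecin for at least 48 h at 37 C; viability read as ATP content by CellTiter-Glo luminescence.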
TDP1 cell noCPT = qHTS for Inhibitors of human tyrosyl-DNA phosphodiesterase 1 (TDP1): qHTS in cells in absence of CPT. 420,000 compounds, 15% hits. Potency, µM (titrated, usually from 46.2 µM), most hits filed as inhibitors. AID 686978, 2013. DT40 Tdp1-/- hTDP1 cells, no CPT, ATP luminescence, 48 h; also: nearly all actives have a fitted effect of over 55% in size
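Camptothecin absent (DMSO only). Human TDP1-complemented DT40 knockout cells, 400 cells/well, 37 °C for minimum 48 hr; ATP measured via CellTiter-Glo, 30 min dark incubation, luminescence.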
A number is an active result; 0 = inactive; ? = inconclusive; - = no result given; [ ] = dose if it differs, or a comment. Unless noted, calls follow the shape of the dose curve; as a rule, active = well fitted curve in the direction sought with a large enough effect; inconclusive = small, poorly fitted or top-dose-only effect, or another doubt; inactive = no such curve, though single readings can be large; an effect the other way counts as inactive or inconclusive.

SMILES	Six1-Eya2 blk	TDP1 inh	CtBP-E1A inh	IL1B secr inh	DT40 TDP1 CPT	TDP1 cell noCPT
CCC1=C2CC[C@H]3C(=O)N(CC)C(=O)[C@H]3[C@H]2[C@@]2(Cc3ccccc3)C(=O)N(Cc3ccccc3)C(=O)N2C1=O	0	0	0	0	?	0
CCCCn1c(N)c(N(CCOC)C(=O)CN(C)CC(=O)Nc2ccc(Cl)c(Cl)c2)c(=O)[nH]c1=O	0	0	0	?	18µM	?
Cc1cccn2c(=O)c3cc(C(=O)NCc4ccc(F)cc4)c(=N)n(CCCN4CCOCC4)c3nc12	0	-	0	0	0	0
Cc1cc(C(C)(C)C)oc1C(=O)N(CC(=O)NC1CCCC1)Cc1ccccc1Cl	0	0	0	?	13µM	13µM
CCC(C)NC(=O)CCc1c(C)nc2nc(-c3cc(OC)cc(OC)c3)nn2c1C (configuration not stated)	0	0	0	0	0	?
COc1ccc(Cn2c(=N)c(C(=O)NC3CCCCC3)cc3c(=O)n4ccccc4nc32)cc1	0	0	0	0	18µM	8.2µM
CCCCNC(=O)c1ccc2c(SCC(=O)O)c3c(nc2c1)CCCC3	0	0	0	0	0	0
COc1ccc(C)cc1S(=O)(=O)N(CC(=O)NCc1ccco1)c1ccc(C)cc1	0	0	0	0	?	0
Cc1ccc(S(=O)(=O)N2CCCCC2CCNC(=O)C(=O)NCCc2ccco2)cc1 (configuration not stated)	0	0	0	0	2.9µM	4.1µM
COc1cccc(NC(=O)CC2S/C(=N\S(=O)(=O)c3ccccc3)N(c3ccccc3)C2=O)c1 (configuration not stated)	0	0	0	0	0	0
COc1ccc(N2CCN(S(=O)(=O)c3ccc(F)c(C(=O)Nc4ccccc4Cl)c3)CC2)cc1	-	0	-	-	7.31µM	8.2µM
CCOc1ccccc1N(CC(=O)NCC1CCCO1)C(=O)CCC(=O)Nc1cc(C)on1 (configuration not stated)	0	0	0	0	0	0
CCOc1ccc(-c2cc(CCCC(=O)NCc3ccco3)no2)cc1	0	0	0	0	?	20.6µM
CSCCC(NC(=O)COc1ccccc1)C(=O)OCCOc1ccc(C)cc1 (configuration not stated)	0	0	0	0	?	0
COc1cccc(CN2CCN(S(=O)(=O)c3ccc(Cl)s3)CC2)c1	0	0	0	-51	0	0
O=c1c2ccc([N+](=O)[O-])cc2ncn1CCOc1ccc(Cl)cc1	?	0	0	0	18µM	15µM
Cc1ccc2c(c1C)-c1c(ccc(C)c1C)C(=O)C2=O	?	-	0	-85	0.92µM	1µM
CCCCN(Cc1cc2cc(OC)ccc2[nH]c1=O)C(=O)c1ccco1	0	0	0	0	?	?
CCOC(=O)c1ccccc1N/C=C/C(=O)c1cccs1	0	0	0	0	?	21µM
COc1cc2c(cc1NC(=O)C(C)N1CCN(S(=O)(=O)c3ccc(C)c(C)c3)CC1)oc1ccccc12 (configuration not stated)	0	0	0	0	0	0
C/C=C/Cn1c(Br)nc2c1c(=O)n(C)c(=O)n2C	0	0	0	0	?	0
COc1ccccc1CNC(=O)CCC1N=C2c3ccccc3N=C(SCC(=O)Nc3ccc(N(C)C)cc3)N2C1=O (configuration not stated)	-	0	-	-	?	20.6µM
O=C(N/C=C/n1cnc2cc(C(F)(F)F)ccc21)c1ccc(F)cc1	0	-	0	0	?	0
COC(=O)CSc1nc(N)nc(C)c1Br	0	0	0	0	0	0
CC(=O)N1CC(C)Sc2ccc(S(=O)(=O)NCc3ccc(F)cc3)cc21 (configuration not stated)	0	0	-	0	?	?
SMILES	Six1-Eya2 blk	TDP1 inh	CtBP-E1A inh	IL1B secr inh	DT40 TDP1 CPT	TDP1 cell noCPT
O=C(Nc1ccccc1)C1=C(O)CC(c2ccoc2)CC1=Nc1ccccc1 (configuration not stated)	0	0	0	0	?	?
O=S(=O)(c1ccccc1)N1CCN=C1SCc1ccc(Cl)c(Cl)c1	0	0	0	0	13µM	18.4µM
Cc1ccccc1NC(=O)CSc1nc2ccc(NC(=O)CCc3ccccc3)cc2s1	-	0	-	-	?	9.2µM
CCn1c(CNC(=O)c2cccs2)nnc1SCC(=O)Nc1ccc(Cl)cc1	0	0	0	0	0	0
CCCOc1cccc(NC(=O)c2cc(C)oc2C)c1	0	0	0	0	25.9µM	16.4µM
COc1ccc(S(=O)(=O)N(C)C)cc1NC(=O)COC(=O)c1nc2nccc(C)n2n1	0	0	0	0	0	0
CCc1ccccc1-n1c(SCC(=O)N2CCCC2)nnc1-c1ccccn1	0	0	0	0	?	20µM
CC1CCCC(C)N1C(=O)COC(=O)CNC(=O)c1ccc(Cl)cc1Cl (configuration not stated)	0	0	0	0	0	0
CCc1nc(N2CCN(C(=O)c3ccco3)CC2)c2c3c(sc2n1)CCCC3	0	0	0	0	?	?
CCN(C(=O)c1cc2c(=O)oc3ccccc3c2s1)c1cccc(C(F)(F)F)c1	-	0	-	-	0	0
CCOC(=O)C1(Cc2cccc(Cl)c2)CCCN(C(=O)c2ccoc2C)C1 (configuration not stated)	0	0	0	-101	21µM	18µM
O=C(CSC1=NCCS1)NCc1ccco1	0	0	0	0	13µM	11.6µM
O=C(NC1CCN(C(=O)Nc2ccccc2Cl)CC1)c1ccco1	0	0	0	0	0	0
COc1ccc(/C=C/C(=O)CC(=O)/C=C/c2cccc(O)c2OC)cc1O	-	0	-	-	6.64µM	2.97µM
CCOC(=O)N1CCN(C(=O)CCN2C(=O)COc3ccc(C)cc32)CC1	0	0	0	0	0	0
Nc1ccc(N)c(C(=O)O)c1	-82	0.28µM	?	0	?	?
CCOc1ccc(C(O)(CCC(C)C)C(CN2CCOCC2)c2ccccc2)cc1 (configuration not stated)	0	-	0	-60	?	21µM
Cc1c(NC(=O)CSc2ccccn2)c(=O)n(-c2ccccc2)n1C	0	0	0	0	0	0
CCC(=O)c1ccc(OCC(=O)Nc2ccccc2C(=O)N2CCCCC2)cc1	0	0[0.505 µM]	0	-62	?	16µM
CCOCN(C(=O)CSc1nc2ccccc2[nH]1)c1c(C)cccc1CC	-	-	-	-	15µM	23µM
CCCOC(=O)C1=C(C)NC2=C(C(=O)CCC2)C1c1ccc(N(C)C)cc1 (configuration not stated)	0	0	0	0	0	?
CCOc1nc(NCCc2ccc(OC)c(OC)c2)nc(N2CCN(c3ccc(OC)cc3)CC2)n1	0	0	0	0	0	0
Cc1cnc(C=NNC(N)=S)c2cccc(N)c12	-79	-	0	0	3.3µM	3.7µM
O=C(CSc1nnc(CCc2nc3ccccc3[nH]2)n1-c1ccccc1)NCc1ccccc1	0	0	0	0	0	?
